The record followed here is PubChem BioAssay (EPA / NIEHS).

Experiment [1] can be described thus: ATG_E_Box_CIS: Attagene CIS-FACTORIAL HepG2 Assay for human Enhancer Box (E-box) (AID 2282936). Conditions: HepG2 E-box cis-reporter transcription, actives raise or lower the signal. The gist of the method:
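In this cell-based setup, HepG2 cells bearing transfected promoter-driven reporter units were exposed to chemicals for 24 h; reporter transcripts were amplified, 6-FAM-labelled, cut with HpaI and sized by capillary electrophoresis.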

Experiment [2] is described as follows: ATG_M_61_CIS: Attagene CIS-FACTORIAL HepG2 Assay for M61 Transcription Factor (Internal Marker) (AID 2282937). Conditions: HepG2 Attagene CIS-FACTORIAL M61 internal marker reporter; actives raise or lower the signal. The essentials: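 Transfect HepG2 with MRTUs; dose 24 h; isolate RNA; reverse-transcribe with DNase I treatment; PCR-amplify, FAM-label and cut with HpaI for 2 h at 37 C; resolve by CE. Bidirectional fitting against DMSO.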

Experiment [3] is described as follows: ATG_EGR_CIS: Attagene CIS-FACTORIAL HepG2 Assay for human Early Growth Response 1 (EGR1) (AID 2282938). The settings on record: HepG2 Attagene CIS-FACTORIAL EGR reporter mRNA; actives raise or lower the signal. The gist of the method: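 After a 24 h treatment of transiently transfected HepG2 cells, total RNA was reverse-transcribed and reporter sequences PCR-amplified, labelled and run on capillary electrophoresis. Reporters sit under cis-regulatory promoters sensing endogenous factors.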

Experiment [4] is described as follows: ATG_M_19_CIS: Attagene CIS-FACTORIAL HepG2 Assay for M19 Transcription Factor (Internal Marker) (AID 2282939). Conditions: HepG2 Attagene CIS-FACTORIAL M19 internal marker reporter; actives raise or lower the signal. The gist of the method: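 Signals come from fluorescence of labelled reporter-specific PCR fragments resolved by capillary electrophoresis, following 24 h treatment of HepG2 cells transfected with cis-promoter reporter units; activity was fitted in both directions relative to DMSO.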

Experiment [5] in a line: ATG_Ets_CIS: Attagene CIS-FACTORIAL HepG2 Assay for human Erythroblast Transformation Specific (ETS) (AID 2282941). Conditions: HepG2 ETS cis-reporter transcription, actives raise or lower the signal. The essentials: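 RT-PCR/capillary electrophoresis fluorescence read-out of reporter mRNA; HepG2 transient multi-reporter transfection; 24 h compound exposure; gain or loss of signal fitted bidirectionally relative to DMSO.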

For experiment [6], the target named is Hepatocyte nuclear factor 3-beta (Homo sapiens) (UniProt Q9Y261). Put plainly: ATG_FoxA2_CIS: Attagene CIS-FACTORIAL HepG2 Assay for human Forkhead box A2 (FOXA2) (AID 2282942). Conditions: HepG2 cis-reporter transcription factor activity, 24 h; actives raise or lower the signal. The essentials: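 24 h dosing of HepG2 bearing cis-reporter constructs; mRNA readout by RT-PCR/CE fluorescence; bidirectional fit, DMSO baseline.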

A short description of experiment [7]: ATG_FoxO_CIS: Attagene CIS-FACTORIAL HepG2 Assay for human Forkhead box O (FoxO) (AID 2282943). The settings on record: HepG2 Attagene cis-reporter, FoxO element, mRNA; actives raise or lower the signal. The gist of the method: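 Read-out: fluorescence of 6-FAM-labelled reporter cDNA fragments resolved by capillary electrophoresis. Transiently transfected HepG2 cells were dosed for 24 h; activity fitted in both directions relative to DMSO controls.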

Experiment [8] is described as follows: ATG_GATA_CIS: Attagene CIS-FACTORIAL HepG2 Assay for human GATA Binding Protein (AID 2282944). Conditions: HepG2 GATA cis-element reporter, Attagene multiplex mRNA; actives raise or lower the signal. The gist of the method: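 After transfecting HepG2 cells with multiple cis-regulated reporter units, chemicals are dosed for 24 h; isolated RNA undergoes RT-PCR and fluorescent labeling before capillary electrophoresis, with activity expressed against DMSO.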

The nature of experiment [9]: ATG_GLI_CIS: Attagene CIS-FACTORIAL HepG2 Assay for human Zinc Finger Protein GLI1 (AID 2282945). The settings on record: HepG2, Attagene cis-factorial reporter mRNA, GLI element; actives raise or lower the signal. The gist of the method:
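Transiently transfected HepG2 cells report endogenous transcription factor activity via cis-element-driven reporter units. After 24 h compound exposure, reporter mRNA was measured by RT-PCR with capillary electrophoresis; bidirectional fitting against DMSO baseline.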

The nature of experiment [10]: ATG_ISRE_CIS: Attagene CIS-FACTORIAL HepG2 Assay for human Interferon Regulatory Factor 1 (IRF1) binding to an Interferon-Stimulated Response Element (ISRE) (AID 2282948). The settings on record: HepG2 ISRE cis-reporter (Attagene), mRNA transcription readout; actives raise or lower the signal. The essentials: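 Read-out: fluorescent RT-PCR products resolved by capillary electrophoresis, reporting endogenous transcription factor activity via ISRE-driven reporter mRNA in transfected HepG2 cells dosed for 24 h; gain or loss fitted relative to DMSO.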

Experiment [11] can be described thus: ATG_M_32_CIS: Attagene CIS-FACTORIAL HepG2 Assay for M32 Transcription Factor (Internal Marker) (AID 2282949).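 Note: background control marker of the multiplexed CIS panel rather than a real target.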 Conditions: HepG2 Attagene cis-factorial M32 reporter, mRNA; actives raise or lower the signal. The essentials:
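HepG2 transfectants (cis-regulated reporter transcription units) dosed 24 h. Reporter mRNA by RT-PCR plus CE, analysed as gain or loss relative to DMSO.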

Experiment [12] can be described thus: ATG_M_06_CIS: Attagene CIS-FACTORIAL HepG2 Assay for M06 Transcription Factor (Internal Marker) (AID 2282950). The settings on record: HepG2 Attagene CIS-FACTORIAL M06 internal marker reporter; actives raise or lower the signal. The gist of the method: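 HepG2 liver cells, 24 h exposure. Reporter transcripts from transfected cis-element constructs quantified by RT-PCR/capillary electrophoresis fluorescence. Bidirectional curve fit against DMSO.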

Experiment [13] concerns the target Hypoxia-inducible factor 1-alpha (Homo sapiens) (UniProt Q16665). Put plainly: ATG_HIF1a_CIS: Attagene CIS-FACTORIAL HepG2 Assay for human Hypoxia Inducible Factor 1 (HIF1A) (AID 2282951). The settings on record: HepG2 Attagene cis-factorial HIF1a reporter transcription; actives raise or lower the signal. The essentials: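 After 24 h chemical exposure of reporter-transfected HepG2 cells, reporter cDNA was PCR-amplified, labelled by 6-FAM primer extension (2 min 95 C, 20 s 68 C, 10 min 72 C), HpaI-cut (2 h, 37 C) and analysed by CE.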

Experiment [14] has as its target Hepatocyte nuclear factor 6 (Homo sapiens) (UniProt Q9UBC0). Put plainly: ATG_HNF6_CIS: Attagene CIS-FACTORIAL HepG2 Assay for human Hepatocyte Nuclear Factor 6 (HNF6) (AID 2282952). Conditions: HepG2 Attagene cis-factorial HNF6 reporter transcription; actives raise or lower the signal. The essentials: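 Endogenous factor activity read in transiently transfected HepG2 via promoter-regulated reporter transcripts. RNA harvested 24 h post-dosing, reverse-transcribed, PCR-amplified, FAM-labelled, HpaI-digested and resolved by capillary electrophoresis; fitted in both directions against DMSO.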

In experiment [15] the target is Heat shock factor protein 1 (Homo sapiens) (UniProt Q00613). The experiment is described as follows: ATG_HSE_CIS: Attagene CIS-FACTORIAL HepG2 Assay for human Heat Shock Transcription Factor 1 (HSE) (AID 2282953). The settings on record: HepG2 HSE cis-reporter, Attagene RNA transcription; actives raise or lower the signal. The gist of the method: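 Endogenous transcription factor activity captured via cis-promoter reporter units transfected into HepG2; treatment lasted 24 h. Fluorescence intensity of reporter fragments analysed with bidirectional curve fitting, DMSO baseline.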

The nature of experiment [16]: ATG_MRE_CIS: Attagene CIS-FACTORIAL HepG2 Assay for human Metal Responsive Element (MRE) (AID 2282954). The settings on record: HepG2 MRE cis-reporter transcription, Attagene multiplex; actives raise or lower the signal. The gist of the method:
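Measured here is mRNA induction from an MRE cis-element reporter in HepG2 after 24 h, quantified by fluorescence of labelled RT-PCR products on capillary electrophoresis; gain- and loss-of-signal fits use DMSO as baseline.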

The nature of experiment [17]: ATG_GRE_CIS: Attagene CIS-FACTORIAL HepG2 Assay for human Glucocorticoid Response Elements (GRE) (AID 2282947). The settings on record: HepG2 GRE cis-reporter, Attagene multiplex mRNA; actives raise or lower the signal. The essentials: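 Fluorescence intensity of reporter-specific cDNA fragments, separated by capillary electrophoresis, provides the signal. Constructs carry cis-regulating promoters in transiently transfected HepG2 liver cells; 24 h incubation; fitting is bidirectional against DMSO.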

Experiment [18] can be described thus: ATG_PBREM_CIS: Attagene CIS-FACTORIAL HepG2 Assay for human Phenobarbital-responsive Enhancer Module (PBREM) (AID 2282955). Conditions: HepG2 PBREM cis-reporter, Attagene multiplexed transcription; actives raise or lower the signal. The essentials: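 Measures endogenous factor action on a phenobarbital-responsive enhancer module. HepG2 transiently carrying cis reporters, 24 h treatment, mRNA read-out by RT-PCR plus capillary electrophoresis.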

Calls of active or inactive are those of the source. Rule for the calls: active = hit-call score of the fitted dose curve at least 0.9, where 1 is the maximum; inactive = score below 0.9.

Hepatocyte nuclear factor 6 (Homo sapiens), sequence (Q9UBC0 whole entry, looked up): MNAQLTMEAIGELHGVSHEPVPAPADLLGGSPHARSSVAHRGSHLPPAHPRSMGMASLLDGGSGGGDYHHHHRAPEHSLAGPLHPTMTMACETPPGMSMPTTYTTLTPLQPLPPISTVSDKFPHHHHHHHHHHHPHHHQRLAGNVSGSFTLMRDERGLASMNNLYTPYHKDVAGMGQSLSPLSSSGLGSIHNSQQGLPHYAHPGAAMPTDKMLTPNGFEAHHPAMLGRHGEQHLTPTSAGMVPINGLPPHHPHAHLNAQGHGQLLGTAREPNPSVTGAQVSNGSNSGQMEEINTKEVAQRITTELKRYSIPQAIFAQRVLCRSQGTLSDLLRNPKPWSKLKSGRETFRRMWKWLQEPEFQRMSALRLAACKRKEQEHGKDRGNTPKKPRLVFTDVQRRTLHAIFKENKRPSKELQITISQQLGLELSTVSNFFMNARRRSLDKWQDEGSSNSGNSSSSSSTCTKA
Heat shock factor protein 1 (Homo sapiens), sequence (Q00613 whole entry, looked up, the tested form may be a part): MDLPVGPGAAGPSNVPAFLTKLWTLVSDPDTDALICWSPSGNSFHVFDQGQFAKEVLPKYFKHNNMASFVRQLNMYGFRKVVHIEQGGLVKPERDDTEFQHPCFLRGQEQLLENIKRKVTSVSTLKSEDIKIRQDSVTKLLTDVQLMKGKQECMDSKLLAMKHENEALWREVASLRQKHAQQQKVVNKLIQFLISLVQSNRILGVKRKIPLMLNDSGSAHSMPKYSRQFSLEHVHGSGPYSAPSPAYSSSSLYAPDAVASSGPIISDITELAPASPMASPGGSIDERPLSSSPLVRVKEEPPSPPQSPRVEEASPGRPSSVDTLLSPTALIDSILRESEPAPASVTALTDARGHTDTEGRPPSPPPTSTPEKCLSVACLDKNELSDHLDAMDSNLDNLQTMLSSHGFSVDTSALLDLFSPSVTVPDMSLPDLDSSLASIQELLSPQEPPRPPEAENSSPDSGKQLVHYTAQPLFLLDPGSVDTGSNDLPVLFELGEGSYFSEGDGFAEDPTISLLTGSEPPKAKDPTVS
Hepatocyte nuclear factor 3-beta (Homo sapiens), sequence (Q9Y261 whole entry, looked up): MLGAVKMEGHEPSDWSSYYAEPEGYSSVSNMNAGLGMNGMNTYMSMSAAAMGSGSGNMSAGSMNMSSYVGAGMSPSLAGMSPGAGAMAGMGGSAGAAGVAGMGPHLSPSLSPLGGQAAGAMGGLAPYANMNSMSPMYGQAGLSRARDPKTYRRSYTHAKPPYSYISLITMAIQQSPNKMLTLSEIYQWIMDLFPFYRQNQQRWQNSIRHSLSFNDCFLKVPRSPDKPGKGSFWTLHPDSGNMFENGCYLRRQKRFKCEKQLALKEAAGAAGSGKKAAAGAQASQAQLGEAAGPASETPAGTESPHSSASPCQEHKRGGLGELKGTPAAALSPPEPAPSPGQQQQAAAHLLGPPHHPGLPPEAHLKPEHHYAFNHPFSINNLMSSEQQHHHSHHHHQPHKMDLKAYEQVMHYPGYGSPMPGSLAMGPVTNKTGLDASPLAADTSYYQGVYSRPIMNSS
Hypoxia-inducible factor 1-alpha (Homo sapiens), sequence (Q16665 whole entry, looked up): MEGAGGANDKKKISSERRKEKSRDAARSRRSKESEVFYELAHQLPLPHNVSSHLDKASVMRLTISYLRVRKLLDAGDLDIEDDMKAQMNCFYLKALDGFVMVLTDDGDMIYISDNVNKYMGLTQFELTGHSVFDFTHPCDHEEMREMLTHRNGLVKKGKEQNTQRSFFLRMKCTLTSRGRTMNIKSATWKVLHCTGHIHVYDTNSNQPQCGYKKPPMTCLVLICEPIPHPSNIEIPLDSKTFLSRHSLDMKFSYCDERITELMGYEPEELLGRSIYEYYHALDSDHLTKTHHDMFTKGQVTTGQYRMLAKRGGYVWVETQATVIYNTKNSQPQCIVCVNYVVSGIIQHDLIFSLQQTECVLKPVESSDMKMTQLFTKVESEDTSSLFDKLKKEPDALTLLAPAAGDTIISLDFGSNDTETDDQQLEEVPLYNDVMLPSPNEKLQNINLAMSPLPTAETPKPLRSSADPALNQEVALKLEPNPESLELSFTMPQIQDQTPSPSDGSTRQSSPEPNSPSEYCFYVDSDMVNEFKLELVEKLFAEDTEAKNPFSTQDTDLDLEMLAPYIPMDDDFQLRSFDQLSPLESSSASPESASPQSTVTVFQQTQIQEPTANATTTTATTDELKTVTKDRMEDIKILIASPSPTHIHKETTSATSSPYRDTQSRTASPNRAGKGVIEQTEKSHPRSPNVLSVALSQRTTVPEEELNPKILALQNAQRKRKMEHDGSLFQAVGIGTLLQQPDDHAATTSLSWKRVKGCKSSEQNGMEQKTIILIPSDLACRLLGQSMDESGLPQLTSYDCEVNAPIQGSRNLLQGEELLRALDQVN

Turning to `CCCCCC(CO)CCC` (configuration not stated), the result in [1], in [2], in experiment [3], in experiment [4], in experiment [5] and in experiment [6] was inactive. Further, the molecule was called inactive in experiment [7], in [8], in experiment [9], in experiment [10], in experiment [11] and in experiment [12]. Moreover, the molecule was called inactive in experiment [13], in [14], in experiment [15] and in experiment [16].
For the molecule `CCCCCCCCCCCCCCCC(=O)O`, the outcome in [1], in experiment [2], in [3], in experiment [4], in [5] and in [6] was inactive. The molecule was classed as inactive in [7], in experiment [8], in experiment [9], in experiment [17], in experiment [10] and in experiment [11]. Besides, the molecule was called inactive in experiment [12], in [13], in experiment [14], in [15], in experiment [16] and in [18].
Consider `OC1OC[C@@H](O)[C@H](O)[C@H]1O` (some centres not stated), for which the result in experiment [1], in experiment [2], in [3], in experiment [4], in experiment [5] and in experiment [6] was inactive. Moreover, the molecule was called inactive in [7], in experiment [8], in [9], in [17], in experiment [10] and in experiment [11]. Further, the outcome in experiment [12], in experiment [13], in [14], in [15], in experiment [16] and in experiment [18] was inactive.
In general, AC50 refers to the concentration at which the activity in the assay is half-maximal. On to `CCCCCCCCCCCCOCCO`, for which the AC50 in [1] is 50.6 µM (active); in experiment [6], 47.6 µM (active); in experiment [7], 56.6 µM (active); in [9] it was 60.7 µM (active); in [10], 20.4 µM (active); in experiment [16], 52.1 µM (active). Moreover, the result in [2], in [3], in experiment [4], in experiment [5], in [8] and in [17] was inactive. Further, the result in experiment [11], in experiment [13], in [14], in [15] and in experiment [18] was inactive.
Take `O=[N+]([O-])c1cc(C(F)(F)F)ccc1Cl`: the outcome in experiment [1], in [2], in experiment [3], in [4], in experiment [5] and in experiment [6] was inactive. The molecule was classed as inactive in experiment [7], in experiment [8], in [9], in experiment [17], in experiment [10] and in experiment [12]. The molecule was called inactive in [13], in experiment [14], in [15], in experiment [16] and in experiment [18].
Consider `O=S(=O)(O)NC1CCCCC1`, for which the outcome in experiment [1], in experiment [2], in [3], in experiment [4], in experiment [5] and in [6] was inactive. The result in [7], in experiment [8], in [9], in [10], in [11] and in [12] was inactive. The molecule was called inactive in experiment [13], in experiment [14], in experiment [15], in experiment [16] and in experiment [18].
For the molecule `CCCCCCOC(=O)CCCCC`, the result in [1], in experiment [2], in experiment [3], in experiment [4], in experiment [5] and in experiment [6] was inactive. Further, the call in experiment [7], in [8], in [9], in experiment [17], in experiment [10] and in experiment [11] was inactive. The molecule was classed as inactive in experiment [13], in experiment [14], in [15] and in experiment [16].
With `Nc1ccc(S(N)(=O)=O)cc1`, the result in experiment [1], in experiment [2], in experiment [3], in experiment [4], in [5] and in experiment [6] was inactive. Also, the molecule was classed as inactive in experiment [7], in experiment [8], in experiment [9], in [17], in experiment [10] and in experiment [11]. The molecule was called inactive in experiment [12], in experiment [13], in experiment [14], in [15], in experiment [16] and in [18].
